These results are taken from PubChem BioAssay (NCI).

This is part of a sample that, as a whole, favours compounds with a hit. Of some 83,000 tested, about 20% had one in any assay.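 The test compound was applied at a single concentration to cells in 96-well plates for 48 hours, and percent growth was recorded.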 Calls of active or inactive are those of the source. The calls were made as follows: active = growth percent below 10; inactive = the rest.

One experiment concerns DU-145 prostate. Kind of experiment: NCI-60 one-dose screen, 48 h (100 = growth as untreated, 0 = no growth, -100 = all killed). To be noted: 10 µM unless noted.
For `C(=C1c2ccccc2-c2ccccc21)c1ccncc1`, the growth was 84.9% (inactive).

As to `O=Nc1c2cccnc2n2nnc3ccc(Cl)cc3c12`, the growth was -10.6% (active).

Take `COc1ccc(/C=C2/SC(=Nc3c(C)nn(-c4ccccc4)c3N)NC2=O)cc1`: the growth is 43.6% (inactive).

`Cc1ccc(-c2c3c(N)c4c(nc3nc3c2c(C)nn3-c2ccccc2)CCC4)cc1`: the growth was 106% (inactive).

As to `Cc1cc(-c2ccccc2)cc(C)n1`, the growth was 125% (inactive).

Take `CCSCC1CC(O)(c2ccccc2)C(c2ccccc2)C(c2ccc(Cl)cc2)O1` (stereo unspecified): the growth was 18.2% (inactive).

For the compound `COc1ccc(/C=C/C(=O)c2cccc(NS(C)(=O)=O)c2)cc1`, the growth is 42.6% (inactive).

Take `Cc1[nH]cnc1/C=C1\SC(N2CCCCC2)=NC1=O`: the growth was 125% (inactive).

For the compound `C[N+]1(C)C2CC[C@@H]1CC(OC(=O)C(O)c1ccccc1)C2` (stereo partly specified), the growth was 127% (inactive).

Turning to `CN(C)CCCN=c1cc2c(=O)n(CCCN(C)C)c(=O)c3c(NCCCN(C)C)cc4c(O)n(CCCN(C)C)c(=O)c1c4c3-2`, the growth was -40.7% (active).

With `C[C@]12CC[C@H](O)CC1=CC[C@@H]1[C@@H]2CC[C@]2(C)C(c3cccnc3)=CC[C@@H]12`, the growth was 90.6% (inactive).

As for `CCOC(=O)Nc1ccc2c3c(cccc13)-c1ccccc1-2`, the growth was 66.1% (inactive).

`CSc1nc2nc3c(nc2c(=O)n1C)C(=O)c1ccccc1C3=O`: the growth is -89.7% (active).

Turning to `O=C1/C(=C\c2coc3ccccc3c2=O)c2ccccc2N1c1c(Cl)cccc1Cl`, the growth is 24.6% (inactive).

For the compound `O=C(Oc1cccc2ccccc12)c1ccccc1C(=O)c1ccccc1`, the growth is 99.3% (inactive).

`O=C1N=C(N2CCOCC2)S/C1=C\c1cn(-c2ccccc2)nc1-c1ccccc1`: the growth was 69.9% (inactive).

Regarding `Cn1c(N2N=C(c3ccc(Cl)cc3)CC2c2ccccc2)nc(-c2ccccc2)c(C#N)c1=O` (stereo unspecified), the growth was 89.4% (inactive).

On to `O=C(O)CNC(=O)C1(N2C(=O)c3ccccc3C2=O)CCCC1`, for which the growth was 124% (inactive).

Regarding `c1ccc(CN=C(NCc2ccccc2)NCc2ccccc2)cc1`, the growth is 66.4% (inactive).

Regarding `CN1CCN(CCCCCN=c2cc3c(=O)n(CCCCCN4CCN(C)CC4)c(=O)c4c(NCCCCCN5CCN(C)CC5)cc5c(O)n(CCCCCN6CCN(C)CC6)c(=O)c2c5c4-3)CC1`, the growth is 0.918% (active).

With `Clc1ccc2c(c1)C(Br)c1cc(Cl)cc(Cl)c1-2` (stereo unspecified), the growth was 109% (inactive).

In the case of `CCCCCCCCCCCCC1CCCC(C)C1` (stereo unspecified), the growth was 109% (inactive).

As for `CC(=O)Nc1cc2c3c(cccc3c1)-c1ccccc1-2`, the growth was 97.7% (inactive).

`Nc1ccc2c(c1)C(=O)c1cc(Cl)c(Cl)cc1-2`: the growth is 100% (inactive).

As to `CCN(CC)c1ccc(/C=C/C(=O)c2cccc(NS(C)(=O)=O)c2)cc1`, the growth was 49.6% (inactive).

For `Cc1ccc(OCC(=O)Nc2ccc(Oc3ccccc3)cc2)c([N+](=O)[O-])n1`, the growth was 90.4% (inactive).

For `Cc1nn(-c2ccccc2)cc1/C=C1\SC(N2CCCCC2)=NC1=O`, the growth was 91.4% (inactive).

Take `COc1ccc(C2=NN(C(N)=S)C(c3ccc4c(c3)OCO4)C2)cc1` (stereo unspecified): the growth is -3.99% (active).

`COc1ccc(-c2c3c(N)nc(-c4ccncc4)nc3nc3c2c(C)nn3-c2ccccc2)cc1`: the growth is 82% (inactive).

Regarding `CCOC(=O)CCC(=O)O[C@H]1[C@H](O[C@@H]2[C@@H](C)[C@H](O[C@H]3C[C@@](C)(OC)[C@@H](O)[C@H](C)O3)[C@@H](C)C(=O)O[C@H](CC)[C@@](C)(O)[C@H](O)[C@@H](C)C(=O)[C@H](C)C[C@@]2(C)O)O[C@H](C)C[C@@H]1N(C)C`, the growth is 119% (inactive).

Take `c1ccc(-c2oc(-c3ccccc3)c3ccccc23)cc1`: the growth is 90.3% (inactive).

With `O=[N+]([O-])c1cc([N+](=O)[O-])c(N2CCCC2)cc1NN=C(c1ccc(O)cc1)c1ccc(O)cc1`, the growth was 95.8% (inactive).

On to `O=C1Nc2ccc(C(=O)O)c(O)c2C1=O`, for which the growth is 111% (inactive).

Regarding `CCCCCCCCN(CCO)CCCCCCCC`, the growth is 112% (inactive).

For the compound `O=c1c2c(=NCCCN3CCCC3)cc3c(=O)n(CCCN4CCCC4)c(=O)c4c(NCCCN5CCCC5)cc(c(O)n1CCCN1CCCC1)c2c4-3`, the growth was -16.1% (active).

As for `O=C(N/N=C/c1cccc([N+](=O)[O-])c1)c1ccc(Br)o1`, the growth is 103% (inactive).

For `Nc1ccc2c(c1)Cc1cc(Cl)c(Cl)cc1-2`, the growth is 59.9% (inactive).

`Nc1ncnc2c1CN(Cc1ccccc1)CC2`: the growth was 132% (inactive).

For the compound `CC[C@@H](C)/C=C(C)/C=C/C(O)=C1\C(=O)N[C@@H](Cc2ccc(OC(=O)[C@@](OC)(c3ccccc3)C(F)(F)F)cc2)C1=O`, the growth was 73.2% (inactive).

Another experiment has as its system K-562 leukemia. The experiment is described as above. The settings on record: 10 µM unless noted.
For the compound `C(=C1c2ccccc2-c2ccccc21)c1ccncc1`, the growth is 11.4% (inactive).

`COc1ccc(/C=C2/SC(=Nc3c(C)nn(-c4ccccc4)c3N)NC2=O)cc1`: the growth is 15.2% (inactive).

On to `Cc1cc(-c2ccccc2)cc(C)n1`, for which the growth is 98% (inactive).

`Cc1[nH]cnc1/C=C1\SC(N2CCCCC2)=NC1=O`: the growth is 96.8% (inactive).

Regarding `CN(C)CCCN=c1cc2c(=O)n(CCCN(C)C)c(=O)c3c(NCCCN(C)C)cc4c(O)n(CCCN(C)C)c(=O)c1c4c3-2`, the growth was 6.48% (active).

As for `CCOC(=O)Nc1ccc2c3c(cccc13)-c1ccccc1-2`, the growth is 15.6% (inactive).

For `O=C(Oc1cccc2ccccc12)c1ccccc1C(=O)c1ccccc1`, the growth is 5.05% (active).

On to `O=C1N=C(N2CCOCC2)S/C1=C\c1cn(-c2ccccc2)nc1-c1ccccc1`, for which the growth is 92.9% (inactive).

With `O=C(O)CNC(=O)C1(N2C(=O)c3ccccc3C2=O)CCCC1`, the growth was 96.2% (inactive).

Consider `c1ccc(CN=C(NCc2ccccc2)NCc2ccccc2)cc1`, for which the growth was 35.7% (inactive).

For the compound `CN1CCN(CCCCCN=c2cc3c(=O)n(CCCCCN4CCN(C)CC4)c(=O)c4c(NCCCCCN5CCN(C)CC5)cc5c(O)n(CCCCCN6CCN(C)CC6)c(=O)c2c5c4-3)CC1`, the growth is 8.94% (active).

With `CC(=O)Nc1cc2c3c(cccc3c1)-c1ccccc1-2`, the growth is 71.9% (inactive).

`Nc1ccc2c(c1)C(=O)c1cc(Cl)c(Cl)cc1-2`: the growth is 87.5% (inactive).

With `Cc1nn(-c2ccccc2)cc1/C=C1\SC(N2CCCCC2)=NC1=O`, the growth is 32.1% (inactive).

Take `COc1ccc(C2=NN(C(N)=S)C(c3ccc4c(c3)OCO4)C2)cc1` (stereo unspecified): the growth is 5.68% (active).

Consider `c1ccc(-c2oc(-c3ccccc3)c3ccccc23)cc1`, for which the growth is 86.5% (inactive).

Turning to `O=C1Nc2ccc(C(=O)O)c(O)c2C1=O`, the growth was 107% (inactive).

With `CCCCCCCCN(CCO)CCCCCCCC`, the growth was 104% (inactive).

For `O=c1c2c(=NCCCN3CCCC3)cc3c(=O)n(CCCN4CCCC4)c(=O)c4c(NCCCN5CCCC5)cc(c(O)n1CCCN1CCCC1)c2c4-3`, the growth was 6.04% (active).

With `Nc1ccc2c(c1)Cc1cc(Cl)c(Cl)cc1-2`, the growth was 67.4% (inactive).

Regarding `Nc1ncnc2c1CN(Cc1ccccc1)CC2`, the growth is 98.1% (inactive).

`CC[C@@H](C)/C=C(C)/C=C/C(O)=C1\C(=O)N[C@@H](Cc2ccc(OC(=O)[C@@](OC)(c3ccccc3)C(F)(F)F)cc2)C1=O`: the growth is 9.3% (active).
